From PubChem BioAssay
NPR1 antag: antagonists of human natriuretic peptide receptor Npr1. P16066. HEK293 hNpr1 GloSensor cGMP, ANP-stimulated luminescence. Potency, µM (top dose mostly 46.3 µM), for the others: top-dose activity change, negative = inhibition, actives largely listed as inhibitors. 76,000 compounds, 1.6% hits; calls by dose curve; note: nearly all actives have a fitted effect of over 60% in size
Target sequence (P16066 whole entry, looked up): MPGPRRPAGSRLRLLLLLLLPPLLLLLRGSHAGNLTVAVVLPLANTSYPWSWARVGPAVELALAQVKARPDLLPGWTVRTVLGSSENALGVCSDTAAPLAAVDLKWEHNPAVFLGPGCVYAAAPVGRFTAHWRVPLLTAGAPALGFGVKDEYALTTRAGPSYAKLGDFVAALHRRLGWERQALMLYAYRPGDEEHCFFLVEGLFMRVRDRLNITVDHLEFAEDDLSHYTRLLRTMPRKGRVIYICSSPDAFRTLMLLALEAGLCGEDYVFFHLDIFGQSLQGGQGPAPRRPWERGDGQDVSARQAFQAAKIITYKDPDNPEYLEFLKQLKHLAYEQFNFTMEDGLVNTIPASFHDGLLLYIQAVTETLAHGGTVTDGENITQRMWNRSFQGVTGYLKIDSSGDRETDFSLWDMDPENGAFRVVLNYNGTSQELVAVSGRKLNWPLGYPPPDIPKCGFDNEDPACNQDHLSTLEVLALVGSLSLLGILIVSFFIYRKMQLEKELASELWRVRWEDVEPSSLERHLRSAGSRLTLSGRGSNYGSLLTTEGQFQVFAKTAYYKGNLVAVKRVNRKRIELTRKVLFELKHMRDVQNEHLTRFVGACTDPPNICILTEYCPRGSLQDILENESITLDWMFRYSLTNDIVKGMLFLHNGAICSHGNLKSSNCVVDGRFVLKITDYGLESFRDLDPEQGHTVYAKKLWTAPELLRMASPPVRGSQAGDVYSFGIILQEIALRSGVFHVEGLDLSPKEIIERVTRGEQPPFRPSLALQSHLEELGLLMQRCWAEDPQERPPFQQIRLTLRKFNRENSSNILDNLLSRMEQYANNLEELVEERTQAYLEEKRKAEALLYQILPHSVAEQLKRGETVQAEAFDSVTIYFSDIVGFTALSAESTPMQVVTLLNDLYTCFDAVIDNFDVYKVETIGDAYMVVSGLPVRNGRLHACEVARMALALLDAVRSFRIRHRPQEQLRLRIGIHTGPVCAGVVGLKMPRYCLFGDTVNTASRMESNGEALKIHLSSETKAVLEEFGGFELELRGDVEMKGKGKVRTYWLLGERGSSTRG
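Compound pre-incubated 30 min at room temperature on GloSensor-loaded HEK293 cells stably carrying hNpr1 and the pGS-40F cGMP biosensor. Stimulation uses hNppA at 0.1 nM final; luminescence is taken at baseline and 20 min post-agonist.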
NIH3T3 tox: kills NIH 3T3 cells; 94,000 compounds, 4.3% hits; Potency, µM (series often up to 96.7 µM), for inactives: at the highest dose activity change, negative = cytotoxicity, most hits filed as inhibitors; NIH 3T3 viability, CellTiter-Glo ATP luminescence, 48-72 h; note: nearly all actives have a fitted effect of over 55% in size
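Cytotoxicity was measured by CellTiter-Glo ATP luminescence after 48 or 72 h compound exposure at 37 °C. Mouse NIH 3T3 fibroblasts were seeded at 400 cells/well and dosed by 23 nL pin transfer.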
SNCA expr inh: inhibitors of alpha-synuclein (SNCA) gene expression; HEK-293 SNCA-luciferase knock-in, luminescence, 24 h; Potency, µM (doses to about 57.2 µM), without a hit: at the highest dose activity change, negative = inhibition, usual class: inhibitors; 140,000 compounds, 0.17% hits;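 note: plate controls were DMSO cells for no effect and cell-free wells for full effect; nearly all actives have a fitted effect of over 45% in size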
FLuc inh: blocks purified firefly luciferase enzyme activity; purified P. pyralis luciferase, luminescence, biochemical; Potency, µM (series often up to 115 µM), hits mostly inhibitors; 76,000 compounds, 2.5% hits; note: nearly all actives have a fitted effect of over 65% in size
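FLuc 10nM, D-luciferin 10uM, ATP 10uM, Mg acetate 10mM, Tris acetate pH 7.5, Tween/BSA; cpd qHTS; enzyme added last; CCD luminescence.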
HEK293 tox: cytotoxic compounds in HEK 293 cells | HEK 293 viability, ATP luminescence (CellTiter-Glo), 48-72 h | Potency, µM (doses to about 115 µM), inactives show at the highest dose activity change, negative = cytotoxicity, usual class: inhibitors | 94,000 compounds, 6.6% hits; note: nearly all actives have a fitted effect of over 60% in size
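Pintool-delivered compounds were incubated with HEK 293 cells (250 cells/well) at 37 degree Celsius for 48 or 72 hr. ATP-dependent luminescence (CellTiter-Glo) then reported remaining viable cells.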
SNCA viab count: counter-screen for SNCA expression inhibitors: cell viability | HEK-293-SNCA-luc viability, GF-AFC fluorescence, 24 h | Potency, µM (titrated, usually from 57.1 µM), for the others: at the top dose activity change, negative = cytotoxicity, actives largely listed as cytotoxic | 150,000 compounds, 0.12% hits | AID 1671193;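 note: 0% = DMSO-treated cells and -100% = medium-only wells without cells; nearly all actives have a fitted effect of over 30% in size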
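HEK-293-SNCA-luc cells (1500/well) plated 24 h, then exposed 24 h to a dilution series; GF-AFC added 30 min at 37C, fluorescence 405/540 nm; normalised to medium-only and DMSO wells, Hill fit.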
Starred values were filed as active, the others as inactive; ! = not confirmed by another sample; [ ] = remark or other dose. The list is not random: actives were taken first. Their share in the collection is about 7.4%. Unless noted, calls come from the whole dose curve; as a rule, active = well fitted curve in the direction sought with a large enough effect; inconclusive = small, poorly fitted or top-dose-only effect, or another doubt; inactive = no such curve, though single readings can be large; an effect the other way counts as inactive or inconclusive. Unless noted, % is set by controls: 0 for no effect and ±100 for the full control effect; potency is the fitted concentration of half-maximal effect.

For O=C(c1ccc(C(F)(F)F)cc1)N1CCc2nc(C3CC3)nc(-c3ccc(O)cc3)c2C1 the results were NIH3T3 tox inconclusive, SNCA expr inh 4%, HEK293 tox inconclusive and SNCA viab count 4%.
O=C1CC2(CCN(C(=O)C3CCCN(C(=O)C4CCCC4)C3)CC2)Oc2ccccc2N1 (stereo not given) was read as NIH3T3 tox -20%, SNCA expr inh 7%, HEK293 tox -20% and SNCA viab count -4%.
CNC(=O)c1cc(C2CC2)nc2onc(C3CCCN3C(=O)NC3CCCC3)c12 (stereo not given) was read as NIH3T3 tox -14% and HEK293 tox inactive.
For COc1ccc(-c2cc(N3CCCN(C(=O)C(C)c4ccccc4)CC3)n[nH]2)cc1 (stereo not given) the results were NPR1 antag -2%, NIH3T3 tox inconclusive, SNCA expr inh -9%, FLuc inh inactive, HEK293 tox 79µM* and SNCA viab count -22%.
`COc1ccc(N2CCN(c3nc(C(=O)NCc4ccc(F)cc4F)cs3)CC2)cc1` gave NPR1 antag inconclusive, NIH3T3 tox inconclusive, SNCA expr inh -7%, FLuc inh inactive, HEK293 tox 35µM* and SNCA viab count -24%.
Screening O=C1[C@@H]2C[C@@H](CN2Cc2ccccc2)Oc2ccccc2N1Cc1ccccc1 returned NPR1 antag -22%[70.6 µM], NIH3T3 tox inconclusive, SNCA expr inh -30%[87.6 µM], FLuc inh inactive, HEK293 tox 63µM* and SNCA viab count -17%[87.6 µM].
For CC(C)(Oc1nn(Cc2cccc(Cl)c2)c2ccccc12)C(=O)NCc1cnccn1 the results were NPR1 antag -23%[70.6 µM], NIH3T3 tox inconclusive, SNCA expr inh -5%[87.6 µM], FLuc inh inactive, HEK293 tox 89µM* and SNCA viab count -21%[87.6 µM].
O=C(Cc1ccccc1)NC1CN(c2ccnc3ccnn23)C1 was read as NIH3T3 tox -27%[138 µM], SNCA expr inh -15%[87.6 µM], HEK293 tox -3%[172 µM] and SNCA viab count -2%[87.6 µM].
Screening Cc1nn(-c2ccc(C(C)(C)C)cc2)c(C)c1[C@@H]1C=C[C@@H](NC(=O)CCC(=O)O)C1 returned NPR1 antag 1%[70.6 µM], NIH3T3 tox -22%[174 µM], SNCA expr inh 29%[87.6 µM], FLuc inh 20µM*, HEK293 tox inconclusive and SNCA viab count 4%[87.6 µM].
COc1ccc(CCC(=O)N2CCC3(CCC3OC)CC2)cc1 (stereo not given) was read as NIH3T3 tox -23%, SNCA expr inh -2%, HEK293 tox -17% and SNCA viab count 5%.
Screening COc1cccc(-c2ccc(CN3CCCC(NC(=O)c4cccc(Cl)c4)C3)cc2)c1 (stereo not given) returned NIH3T3 tox 32µM*, SNCA expr inh inconclusive, HEK293 tox inconclusive and SNCA viab count -29%.
`O=C(CC1CCCCN(Cc2ccccc2)C1=O)NC1CCCCC1` (stereo not given) gave NIH3T3 tox inconclusive, SNCA expr inh 3%, HEK293 tox inconclusive and SNCA viab count 6%.
For COc1ccc(Nc2ccnc(N3CCC(NC(=O)c4ccc(F)cc4)CC3)n2)cc1 the results were NIH3T3 tox inconclusive, SNCA expr inh 8%, HEK293 tox inconclusive and SNCA viab count -14%.
Screening Cn1ncc2c(C(=O)C3CCN(Cc4ccccc4)CC3)cc(-c3ccccc3C(F)(F)F)nc21 returned NIH3T3 tox 32µM* and HEK293 tox 20µM*.
For O=C(Nc1cccnc1)c1nc2c(o1)CCN(Cc1cccs1)CC2 the results were NPR1 antag -19%[70.6 µM], NIH3T3 tox inconclusive, SNCA expr inh -25%[87.6 µM], FLuc inh inconclusive, HEK293 tox 89µM* and SNCA viab count 1%[87.6 µM].
CN1c2cc(C(=O)N3CCN(c4ccccc4Cl)CC3)ccc2C(=O)N2CCCCC21 (stereo not given) was read as NPR1 antag 0%, NIH3T3 tox inconclusive, SNCA expr inh 10%, FLuc inh inactive, HEK293 tox 40µM* and SNCA viab count -2%[12.5 µM].
COc1ccccc1-c1cc2c(nc1-c1ccccc1)nc(C(=O)NCCN(C)C)n2C was read as NPR1 antag inconclusive, NIH3T3 tox 35µM*, SNCA expr inh 8%[87.6 µM], FLuc inh inactive, HEK293 tox inconclusive and SNCA viab count -16%[87.6 µM].
Screening CCCCn1c(=O)c(C(=O)NCCOC)nc2cccnc21 returned NIH3T3 tox -24%[138 µM], SNCA expr inh -11%[87.6 µM], HEK293 tox -1%[172 µM] and SNCA viab count -7%[87.6 µM].
COc1ccc(-c2ccc3c(c2)C(=O)N2CC[C@H](NC(=O)CSC)[C@H]2C(=O)N3)cc1 was read as NPR1 antag -2%[70.6 µM], NIH3T3 tox inconclusive, SNCA expr inh 38%[87.6 µM], FLuc inh 25µM*, HEK293 tox inconclusive and SNCA viab count 4%[87.6 µM].
For O=C(Nc1cccc(Cl)c1)c1ccc2nnc(-c3ccc(Cl)cc3)n2c1 the results were NIH3T3 tox 45µM*, SNCA expr inh -9%, HEK293 tox 40µM* and SNCA viab count -30%.
For COc1cccc(-c2c(C(=O)NCC(C)C)nc3sccn23)c1 the results were NIH3T3 tox -22%[138 µM], SNCA expr inh -13%[87.6 µM], HEK293 tox -6%[172 µM] and SNCA viab count -8%[87.6 µM].
`Cn1ncc2c(C(=O)Nc3ccccc3F)cc(-c3cccc(C(F)(F)F)c3)nc21` gave NIH3T3 tox inconclusive and HEK293 tox -19%.
`COc1ccc(C(=O)N2CCC3(CC2)CC(Cc2nc(-c4ccccc4)no2)CCO3)cc1` (stereo not given) gave NPR1 antag 7.1µM*, NIH3T3 tox inconclusive, SNCA expr inh inconclusive, FLuc inh inconclusive, HEK293 tox 13µM* and SNCA viab count inconclusive.
Screening O=C(c1ccc2c(c1)OCO2)N1CC(c2noc(C3CCCN3CC3CC3)n2)C1 (stereo not given) returned NPR1 antag 0%, NIH3T3 tox -3%, SNCA expr inh inconclusive, FLuc inh inactive, HEK293 tox -28% and SNCA viab count 2%[12.5 µM].
For O=C(N1CCCC(c2nnnn2-c2ccccc2)C1)C1(c2ccccc2)CC1 (stereo not given) the results were NIH3T3 tox inconclusive, SNCA expr inh -18%, HEK293 tox -25% and SNCA viab count 17%.
For COc1ccc(-c2ccc(C(=O)N3CCN(C(=O)c4ccccc4C)CC3)cc2)nn1 the results were NIH3T3 tox inactive and HEK293 tox -5%.
`O=Cc1ccc(-c2cccc(Cl)c2)cc1` gave NIH3T3 tox -27%[138 µM], SNCA expr inh -9%[87.6 µM], HEK293 tox 0%[172 µM] and SNCA viab count 5%[87.6 µM].
